Compounds with a hit are over-represented: about 10% of the library has one in this group of screens.
G9a inh = inhibitors of human histone lysine methyltransferase G9a; Q96KQ7; G9a H3K9 monomethylation, AlphaScreen, 2 h; actives 8.8% (n = 350,000); AID 504332; Potency, µM (doses to about 102 µM), for the others: top-dose activity, negative = inhibition, usual class: inhibitors; further: potency means the concentration at half of the fitted maximal effect; on the % scale 0 is the no-effect control and ±100 the full control effect; nearly all actives have a fitted effect of over 75% in size
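G9a (20 nM) was preincubated 15 min with compound, then reacted 2 h at room temperature with 500 nM biotin-H3K9 peptide and 20 µM SAM. Monomethyl-H3K9 detected by AlphaScreen using anti-H3K9me1 antibody.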
JMJD2A Tudor = JMJD2A Tudor domain (human) inhibition; AlphaScreen JMJD2A-Tudor / H3K4me3 peptide binding; Potency, µM (titrated, usually from 114 µM), inactives show at the highest dose activity change, negative = inhibition, hits mostly inhibitors; actives 4.4% (n = 390,000); further: potency means the concentration at half of the fitted maximal effect; on the % scale 0 is the no-effect control and ±100 the full control effect; nearly all actives have a fitted effect of over 50% in size
HP1b chromo inh = HP1-beta chromodomain-methylated histone interaction inhibition | AID 540317 | Potency, µM (doses to about 114 µM), for inactives: at the highest dose activity change, negative = inhibition, usual class: inhibitors | P83916 | actives 0.56% (n = 390,000) | AlphaScreen HP1-beta / biotin-H3K9me3 peptide binding; further: potency means the concentration at half of the fitted maximal effect; nearly all actives have a fitted effect of over 70% in size
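HP1-beta protein (50 nM final) preincubated 30 min at room temperature with biotinylated H3(1-18)K9me3 peptide (50 nM) in PBS pH 7.4, 0.01% Tween-20, then compound added for 30 min. AlphaScreen streptavidin donor/nickel chelate acceptor beads (10 ug/mL final), 30 min dark, luminescence read.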
Six1-Eya2 blk = blocks human Six1 binding to Eya2; Q15475+O00167; AlphaScreen GST-Six1/His-Eya2 binding, biochemical; stronger effect = lower value; activity change, % (no concentration beside the values); actives 0.56% (n = 360,000); AID 651725; in the data active means activity change below about -65%; inconclusive means mostly about -30% to -63%; further: on the % scale 0 is the no-effect control and ±100 the full control effect
Target sequence (O00167 whole entry, looked up): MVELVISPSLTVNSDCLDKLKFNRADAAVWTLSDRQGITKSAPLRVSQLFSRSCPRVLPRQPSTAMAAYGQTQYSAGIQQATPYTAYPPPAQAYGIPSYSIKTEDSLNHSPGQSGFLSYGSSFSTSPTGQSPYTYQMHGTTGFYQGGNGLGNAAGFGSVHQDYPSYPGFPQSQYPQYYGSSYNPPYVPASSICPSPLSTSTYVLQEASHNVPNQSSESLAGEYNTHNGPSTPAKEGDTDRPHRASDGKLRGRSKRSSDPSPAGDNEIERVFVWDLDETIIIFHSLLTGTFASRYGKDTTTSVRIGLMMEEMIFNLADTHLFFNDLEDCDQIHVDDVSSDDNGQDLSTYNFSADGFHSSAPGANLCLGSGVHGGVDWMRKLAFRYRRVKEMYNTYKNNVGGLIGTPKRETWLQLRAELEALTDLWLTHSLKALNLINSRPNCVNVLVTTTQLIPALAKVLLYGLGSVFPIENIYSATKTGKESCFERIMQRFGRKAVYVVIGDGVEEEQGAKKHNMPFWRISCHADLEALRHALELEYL
Target sequence (Q15475 whole entry, looked up): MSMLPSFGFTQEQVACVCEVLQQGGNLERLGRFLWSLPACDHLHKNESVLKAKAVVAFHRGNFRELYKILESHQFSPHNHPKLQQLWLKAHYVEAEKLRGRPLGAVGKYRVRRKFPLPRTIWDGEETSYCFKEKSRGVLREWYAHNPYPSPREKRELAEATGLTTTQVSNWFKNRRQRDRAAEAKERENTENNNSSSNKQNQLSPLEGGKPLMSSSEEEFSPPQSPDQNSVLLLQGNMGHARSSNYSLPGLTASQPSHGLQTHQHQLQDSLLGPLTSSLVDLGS
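AlphaScreen with GST-Six1 and His-Eya2 (5X mix: 250 nM and 500 nM), glutathione donor and nickel acceptor beads; buffer 50 mM Tris pH 8.0, 300 mM NaCl, 1 mM TCEP; 1 h at 37 C in the dark.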
CtBP-E1A blk = blocks the CtBP interaction with E1A; actives 0.49% (n = 340,000); activity change, % (concentration not given with the values); AlphaScreen GST-E1A/His-CtBP binding, 1536-well; stronger effect = lower value; in the data active means activity change below about -65%; inconclusive means mostly about -30% to -63%; further: on the % scale 0 is the no-effect control and ±100 the full control effect
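Protein mix (5X: 125 nM each GST-E1A, His-CtBP) was incubated with pinned compound 2 h at 37 deg C in dark, in 50 mM Tris pH 8.0 buffer with 300 mM NaCl. Glutathione donor and nickel acceptor beads followed; AlphaScreen signal read after 1 h.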
BAZ2B inh = blocks human BAZ2B; AlphaScreen BAZ2B-H3K14Ac peptide displacement; Potency, µM (series often up to 114 µM), without a hit: top-dose activity change, negative = inhibition, actives largely listed as inhibitors; actives 4.4% (n = 360,000); AID 504333; further: potency means the concentration at half of the fitted maximal effect; on the % scale 0 is the no-effect control and ±100 the full control effect; nearly all actives have a fitted effect of over 60% in size
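AlphaScreen displacement: compounds (up to 110uM) incubated 30 min at room temperature with a preformed 50 nM BAZ2B/50 nM biotinylated H3K14Ac peptide complex in PBS pH 7.4 with Tween-20. Donor and acceptor beads at 10 ug/mL final added, 20 min light-protected before reading.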
* marks the source's active call; other numbers are inactive results; u = inconclusive; x = not tested or not shown; [ ] = remark or other dose. Unless noted, the call rests on the fitted dose curve; in most records, active means well fitted inhibition curve with a large enough effect; inconclusive means small, poorly fitted or top-dose-only effect; inactive means no such curve, though single readings can be large or run the other way.

SMILES | G9a inh | JMJD2A Tudor | HP1b chromo inh | Six1-Eya2 blk | CtBP-E1A blk | BAZ2B inh
CCOC(=O)c1c(NC(=O)c2cc(C(C)C)on2)sc(C)c1C | 20µM* | 15% | -1% | x | x | -4%
CC1CN(S(=O)(=O)c2cccc(C(=O)OCCOc3ccccc3)c2)CC(C)O1 (stereo not drawn) | 5%[12.7 µM] | 16% | 47% | 4 | 23 | 6%
CN(Cc1ccccn1)C(=O)CC1C(=O)NCCN1Cc1cccc(Oc2ccccc2)c1 (stereo not drawn) | 45µM* | -15% | 12% | -16 | -8 | -31%
Nc1ccc2ccccc2c1N=Nc1ccccc1 | x | 13µM* | 13µM* | -76* | -77* | x
COc1ccc(CNC(=O)CN2C(=O)C(c3ccccc3)Oc3cccnc32)cc1 (stereo not drawn) | -8% | -18% | 9% | 5 | -19 | -4%
CC1=CCc2c(cc3oc(C)cc(=O)c3c2O)OC1 | -39%[2.33 µM] | x | x | x | x | x
NC(=O)c1ccc(CSc2nc3ccccc3s2)cc1 | 5% | -17% | 24% | -7 | -15 | -13%
O=C(CSc1nnc(-c2ccncc2)n1Cc1ccco1)OC1CCCCC1 | -39%[12.7 µM] | -10% | 23% | 0 | 6 | -31%
CCSc1nnc(NC(=O)CSc2nnc(Cc3cccn3C)n2-c2ccc(F)cc2)s1 | -9% | -11% | 27% | -11 | -19 | -3%
Cc1ncc(N=Nc2ccccc2)c(-c2ccccc2)n1 | u | 40µM* | 32µM* | u | u | 14µM*
Cc1cccc2nc(-c3ccccn3)c(Nc3ccc(F)cc3)n12 | -3%[59 µM] | 45µM* | 19% | x | x | 16µM*
COc1ccccc1N1CCN(CCCCNS(=O)(=O)c2cccc3c(N(C)C)cccc23)CC1 | 27µM* | x | x | x | x | x
CCCN1CCC(N(CCc2ccccc2)Cc2ccccc2)CC1 | -22% | -16% | 21% | -7 | x | -2%
Nn1c(SCC(=O)Nc2ccc(F)cc2)nnc1C1CCCCC1 | 15%[2.33 µM] | 5% | 42% | -3 | 4 | 8%
O=C(c1cnccn1)N1CCc2ccccc21 | 13%[59 µM] | 79µM* | -1% | -1 | 0 | u
CC(C)(C)C(CCl)C(=O)NN=C(c1ccccc1)c1ccccc1 (stereo not drawn) | -29%[2.33 µM] | 100µM* | 49% | 10 | 5 | u
C=CCn1c(-c2ccc(Cl)cc2)c[nH]c1=S | 1.4µM* | 25µM* | 9% | -4 | -13 | -27%
O=C(c1ccc(F)cc1)N1CCC(N2CCOCC2)CC1 | 10µM* | 7.9µM* | -54% | 6 | 1 | u
NC(CSCC(=O)O)C(=O)O (stereo not drawn) | -25%[59 µM] | x | x | x | x | x
CCOC(=O)/C(C)=C1\NC(C)(C)Cc2ccccc21 | 2.5µM* | 22µM* | 25µM* | 5 | 0 | 18µM*
CCOC(=O)c1c(C)oc2c1c1c(c3ccccc32)OCN(Cc2ccccn2)C1 | 12%[0.501 µM] | u | -8% | u | -16 | 45µM*
CN1CCN(C(CNC(=O)C(=O)Nc2ccc3c(c2)OCO3)c2ccc(F)cc2)CC1 (stereo not drawn) | 50µM* | -24% | -18% | 2 | -2 | 7%
CCSc1sccc1C1C(C#N)=C(N)N(c2cccnc2)C2=C1C(=O)CC(C)(C)C2 (stereo not drawn) | u | -17% | 18% | 2 | 5 | -9%
CCCN(C(=O)CCc1nc(-c2ccc(C)cc2)no1)c1ccc(OCC)cc1 | 71%[59 µM] | 63% | 81% | x | x | 68%
CCOc1ccc(-n2c(CCc3ccccc3)n[nH]c2=S)cc1 | u | 16µM* | 5% | -18 | -12 | -15%
SMILES | G9a inh | JMJD2A Tudor | HP1b chromo inh | Six1-Eya2 blk | CtBP-E1A blk | BAZ2B inh
C#CCOCCOCCOCCNc1nc(N2CCN(C(=O)[C@H](CCC(=O)O)n3cc(C(N)CC(C)C)nn3)CC2)nc(N2CCN(C(=O)[C@H](Cc3cc4ccccc4[nH]3)n3cc(C(N)[C@H](C)CC)nn3)CC2)n1 (stereo partly drawn) | u | 56µM* | 16% | -17 | -24 | 50µM*
Nc1nonc1N/N=C/c1c(O)ccc2ccccc12 | u | -29% | 16% | -1 | -1 | -28%
Cc1ccc(-n2c(C)c([N+](=O)[O-])c3ccc(O)cc32)cc1 | 50µM* | x | x | x | x | -4%
COc1ccc(-n2c(Cc3cccn3C)nnc2SCC(=O)NCc2ccc(F)cc2)cc1 | 45µM* | -32% | 5% | -12 | -7 | u
Cc1[nH]c2ccccc2c1/C=C/c1cc[n+](C)cc1 | 14%[12.7 µM] | -12% | 13% | -2 | -3 | 56µM*
CC(Sc1nc2cc([N+](=O)[O-])ccc2n1-c1ccc(F)cc1)C(=O)NCc1ccc2c(c1)OCO2 (stereo not drawn) | u | u | -13% | -21 | -26 | u
CCn1nnc(NC(=O)c2ccc(-c3ccc(Cl)cc3)o2)n1 | 45µM* | u | 33% | -5 | -14 | -6%
CCN1C(=O)c2ccccc2S(=O)(=O)c2ccc(C(=O)NCc3ccccc3OC)cc21 | -35%[59 µM] | -27% | 5% | x | x | -12%
Cc1cccc(NC(=O)Cn2cc(C(=O)C3CCCCC3)c3ccccc32)c1 | 44%[59 µM] | 4% | 59% | x | x | 33%
CCOc1ncccc1C(=O)OCC(=O)c1ccc[nH]1 | 14% | -8%[57.1 µM] | 49% | -1 | 1 | -2%
O=C(c1cccc(Cl)c1Cl)N(Cc1ccco1)Cc1cccs1 | x | -14%[57.1 µM] | 23%[57 µM] | x | x | x
COc1cccc(N(C)C(=S)Oc2ccc3c(c2)CCCC3)n1 | 169%[59 µM] | x | x | x | x | x
CCN(CC)CCN1C(=O)C(=O)/C(=C(/O)c2c(C)[nH]c(C(=O)OC)c2C)C1c1ccc(C)o1 (stereo not drawn) | 35µM* | -9% | -3% | 7 | 5 | u
CC1CC(C)CN(CC(=O)Nc2ccc3c(c2)OCCO3)C1 (stereo not drawn) | -43%[12.7 µM] | 0.89µM* | u | -10 | -10 | 79µM*
Cc1ccc(S(=O)(=O)Nc2ccc(N3CCOCC3)cc2)cc1 | 79µM* | -17% | 17% | 0 | 4 | 56µM*
COc1cccc(/C=C(\C#N)C(=O)Nc2ccc(NC(C)=O)cc2)c1OC | 2%[59 µM] | -17% | 16% | x | x | 5%
CCc1ccc(-c2nc(CSCC(=O)N3CCN(c4ccccn4)CC3)c(C)o2)cc1 | 52%[59 µM] | u | -17% | -9 | -5 | 50µM*
Nc1c(N)c2ccccc2oc1=O | u | -25% | 17% | -2 | 12 | u
